Measurements as given in PubChem BioAssay (Tox21).
Several values for one entry are separate records, joined by “and”; a condition that tells them apart may be missing. Equal values may be shown once. Records with an inconclusive call do not appear. Where a call stands in place of a potency, no number is given. Activity calls are given as the source filed them. Unless noted, the call rests on the fitted dose curve; in most records, active means well fitted curve in the direction sought with a large enough effect in the repeat runs; inconclusive means weak or mixed curves; inactive means no such curve, though single readings can be large; an effect the other way counts as inactive or inconclusive.

Experiments:
[1] = qHTS assay to identify aromatase inhibitors - cell viability counter screen (AID 743084);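 further: cells stimulated with testosterone during compound exposure; nearly all actives have a fitted effect of over 55% in size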
[2] = biological target: Aryl hydrocarbon receptor (Homo sapiens) (UniProt P35869); test: qHTS assay to identify small molecule that activate the aryl hydrocarbon receptor (AhR) signaling pathway (AID 743085); further: nearly all actives have a fitted effect of over 15% in size; further: potency means the concentration at half of the fitted maximal effect;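 on activation: HG2L7.5c1 human HepG2 liver cells with stably integrated DRE-driven firefly reporter; series mostly up to about 70 µM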
Outline: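 HepG2 cells stably carrying a 20-DRE firefly luciferase reporter (HG2L7.5c1) treated with compound for 24 hr at 37C. Luciferase read by ONE-Glo luminescence, with CellTiter-Fluor viability read first.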

[3] = qHTS assay to identify small molecule that activate the aryl hydrocarbon receptor (AhR) signaling pathway - cell viability counter screen (AID 743086);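 further: HepG2 liver cells carrying the AhR DRE luciferase reporter; series mostly up to about 70 µM; nearly all actives have a fitted effect of over 45% in size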
Outline: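 Cytotoxicity counter screen: CellTiter-Fluor signal (30 min, 37 C) in 4000 HepG2 cells/well carrying the DRE-luciferase reporter, following 24 h compound exposure at 37 C.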

[4] = biological target: Peroxisome proliferator-activated receptor gamma (Homo sapiens) (UniProt P37231); test: qHTS assay to identify small molecule agonists of the peroxisome proliferator-activated receptor gamma (PPARg) signaling pathway (AID 743094; active means well fitted activation curve with a large enough effect in the signal ratio in the repeat runs, not every such curve was filed as active; the % refers to the signal ratio)
Outline: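 Stably transfected HEK293H cells (GeneBLAzer PPARg UAS-bla) were incubated with test substances for 17 h at 37C after a 5 h pre-incubation; beta-lactamase activity was then detected by FRET substrate fluorescence.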

Chain of Peroxisome proliferator-activated receptor gamma (Homo sapiens) (P37231 whole entry, looked up): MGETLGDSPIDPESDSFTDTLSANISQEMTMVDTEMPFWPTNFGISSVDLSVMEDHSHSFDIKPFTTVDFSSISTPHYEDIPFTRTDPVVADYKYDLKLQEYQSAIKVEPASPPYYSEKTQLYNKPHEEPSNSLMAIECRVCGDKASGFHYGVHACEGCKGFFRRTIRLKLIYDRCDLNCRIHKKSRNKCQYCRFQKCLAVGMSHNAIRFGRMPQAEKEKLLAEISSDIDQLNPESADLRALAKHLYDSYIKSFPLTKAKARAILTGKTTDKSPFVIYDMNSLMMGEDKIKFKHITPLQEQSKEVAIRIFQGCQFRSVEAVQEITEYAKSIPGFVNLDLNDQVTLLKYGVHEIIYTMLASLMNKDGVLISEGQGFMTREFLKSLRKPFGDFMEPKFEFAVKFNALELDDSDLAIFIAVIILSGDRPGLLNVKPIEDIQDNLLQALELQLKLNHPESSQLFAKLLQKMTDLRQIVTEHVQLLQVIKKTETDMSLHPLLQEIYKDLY
Chain of Aryl hydrocarbon receptor (Homo sapiens) (P35869 whole entry, looked up): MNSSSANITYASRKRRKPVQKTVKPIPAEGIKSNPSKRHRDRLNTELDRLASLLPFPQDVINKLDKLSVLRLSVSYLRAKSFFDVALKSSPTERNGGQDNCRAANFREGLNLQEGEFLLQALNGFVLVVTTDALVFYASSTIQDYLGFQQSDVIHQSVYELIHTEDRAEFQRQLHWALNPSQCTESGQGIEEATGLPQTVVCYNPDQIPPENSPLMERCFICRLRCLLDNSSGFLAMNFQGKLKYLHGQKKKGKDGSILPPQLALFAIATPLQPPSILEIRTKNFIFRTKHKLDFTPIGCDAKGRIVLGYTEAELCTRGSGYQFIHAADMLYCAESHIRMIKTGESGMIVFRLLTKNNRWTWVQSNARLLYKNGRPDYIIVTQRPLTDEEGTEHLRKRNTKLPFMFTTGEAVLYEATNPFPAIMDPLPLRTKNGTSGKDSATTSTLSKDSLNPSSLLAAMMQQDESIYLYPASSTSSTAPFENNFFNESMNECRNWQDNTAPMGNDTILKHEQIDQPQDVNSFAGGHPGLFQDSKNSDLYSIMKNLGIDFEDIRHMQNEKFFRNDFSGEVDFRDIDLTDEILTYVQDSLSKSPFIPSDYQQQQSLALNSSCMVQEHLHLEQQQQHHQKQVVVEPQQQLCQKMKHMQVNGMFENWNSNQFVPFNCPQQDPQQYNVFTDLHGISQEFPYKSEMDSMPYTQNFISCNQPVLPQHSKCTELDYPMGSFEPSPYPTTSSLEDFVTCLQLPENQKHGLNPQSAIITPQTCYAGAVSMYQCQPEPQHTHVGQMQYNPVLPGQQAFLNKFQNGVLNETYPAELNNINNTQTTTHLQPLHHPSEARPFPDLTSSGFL

| SMILES | Potency [1] | Potency [2] | Potency [3] | Potency [4] |
| --- | --- | --- | --- | --- |
| NS(=O)(=O)c1cc(Cl)c(Cl)c(S(N)(=O)=O)c1 | inactive | inactive | inactive | – |
| C=N[C@@H](C(=O)N[C@@H]1C(=O)N2[C@@H]1SC(C)(C)[C@@H]2C(=O)O)c1ccccc1 | inactive | inactive | inactive | – |
| CO/N=C(\C(=O)N[C@@H]1C(=O)N2C(C(=O)[O-])=C(C[n+]3cccc4c3CCC4)CS[C@H]12)c1csc(N)n1 | inactive | inactive | inactive | – |
| CC[C@@]1([C@@H]2O[C@@H]([C@H]3O[C@@](O)(CO)[C@H](C)C[C@@H]3C)C[C@@H]2C)CC[C@H]([C@]2(C)CC[C@]3(C[C@H](O)[C@@H](C)[C@@H]([C@@H](C)[C@@H](OC)[C@H](C)C(=O)O)O3)O2)O1 (stereo in doubt) | inactive | inactive | inactive | – |
| CC12CCC(C[N+](C)(CCC[N+](C)(C)C)C1)C2(C)C (stereo unspecified) | inactive | inactive | inactive | inactive |
| O=C(Cn1cnnn1)N[C@@H]1C(=O)N2C(C(=O)O)=C(CSc3nncs3)CS[C@H]12 | inactive | inactive | inactive | inactive |
| OCl | inactive | inactive | inactive | inactive |
| C/C(=C\C(=O)OCCCCCCCCC(=O)O)C[C@@H]1OC[C@H](C[C@@H]2O[C@H]2[C@@H](C)[C@H](C)O)[C@@H](O)[C@H]1O | inactive | inactive | inactive | inactive |
| O=P(O)(O)C(O)(Cn1ccnc1)P(=O)(O)O | inactive | inactive | inactive | inactive |
| OCC1(CO)COC(C(Cl)(Cl)Cl)OC1 | inactive | inactive | inactive | inactive |
| CN[C@@H]1[C@@H](O[C@H]2O[C@H](CO)[C@@H](N)[C@H](O)[C@H]2O)O[C@H]2C[C@@H](N)[C@@H](O[C@H]3[C@H](O)[C@@H](O)[C@H](N)C[C@@H]3N)O[C@@H]2[C@@H]1O | inactive | inactive | inactive | inactive |
| NCCCC[C@H](NC(=O)[C@@H]1CCCN1C(=O)[C@@H]1CSSC[C@H](N)C(=O)N[C@@H](Cc2ccc(O)cc2)C(=O)N[C@@H](Cc2ccccc2)C(=O)N[C@@H](CCC(N)=O)C(=O)N[C@@H](CC(N)=O)C(=O)N1)C(=O)NCC(N)=O | inactive | inactive | inactive | inactive |
| NCCO/C=C/[C@H](N)C(=O)O | inactive | inactive | inactive | inactive |
| CC(C)OC(=O)Nc1ccc2nc(-c3cscn3)[nH]c2c1 | inactive | 6.68 µM (active) | inactive | inactive |
| O=C(O)/C=C/C(=O)Nc1ccc(S(=O)(=O)Nc2nccs2)cc1 | inactive | inactive | inactive | inactive |
| NC(=S)NS(=O)(=O)c1ccc(N)cc1 | inactive | inactive | inactive | inactive |
| C(=C\c1ccncc1)/c1ccccc1 | inactive | 23.7 µM (active) and 13.3 µM (active) | inactive | inactive |
| O=C1C2CC3CC1CC(O)(C3)C2 | inactive | inactive | inactive | inactive |
| CC1(C)CCC(NC(=O)[C@@H](N)CCC(=O)O)CC1 | inactive | inactive | inactive | inactive |
| O=C1c2c(O)cccc2[C@H]([C@@H]2O[C@H](CO)[C@@H](O)[C@H](O)[C@H]2O)c2cc(CO)cc(O)c21 | inactive | inactive | inactive | inactive |
| NC(N)=NCc1cccc(I)c1 | inactive | inactive | inactive | inactive |
| CC[N+](CC)(CC)CCC(O)(c1ccccc1)C1CCCCC1 (stereo unspecified) | inactive | inactive | inactive | inactive |
| CC(CNC(=O)c1cccnc1)NC(=O)c1cccnc1 (stereo unspecified) | inactive | inactive | inactive | inactive |
| CC1(C)S[C@@H]2[C@H](N3C(=O)C(c4ccccc4)NC3(C)C)C(=O)N2[C@H]1C(=O)O (stereo partly specified) | inactive | inactive | inactive | inactive |
| CO[C@H]1C[C@H](O[C@H]2[C@H](C)[C@@H](O[C@@H]3O[C@H](C)C[C@H](N(C)C)[C@H]3O)[C@@H](C)C[C@]3(CO3)C(=O)[C@H](C)[C@@H](O)[C@@H](C)[C@@H](C)OC(=O)[C@@H]2C)O[C@@H](C)[C@@H]1O | inactive | inactive | inactive | inactive |
